Test [1] in a line: Cell Viability - Jurkat (AID 426;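 active = dose-dependent loss of cell ATP signal giving a full or clear fitted curve, ranked by lower potency value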;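 also: potency is read from the fitted curve at half-maximal effect; cells exposed to compound for 40 hours at 37 °C before ATP read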). As to conditions: qHTS. The procedure, abridged: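 Seed 5000 Jurkat E6-1 cells/well; add compound; incubate 40 hr at 37 °C; add CellTiter-Glo; wait 20 min at room temperature; read luminescence. Fit concentration-response with Hill equation for AC50.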
Background: qHTS replaces the single test concentration by a dilution series.

The nature of test [2]: Cell Viability - NIH 3T3 (AID 541).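 Also: cells exposed to compound for 40 hours; plate controls were DMSO alone for no effect and tamoxifen positive control for full effect; nearly all actives have a fitted effect of over 25% in size.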 As to conditions: NIH 3T3 cell viability, qHTS; activity change, negative = cytotoxicity: at 92.2 µM (top of the series). The procedure, abridged: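 AC50 values reflect concentration-dependent loss of intracellular ATP in NIH 3T3 cells after 40 hr treatment in complete culture medium, quantified by luciferase-based luminescence.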
Test [3] is described as follows: Cellular Toxicity (caspase-3) SK-N-SH (AID 661).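 Also: 0% = DMSO basal and 100% = 10 µM staurosporine.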 As to conditions: SK-N-SH caspase-3 activation, qHTS, DMSO as zero, staurosporine as full; series mostly up to 91.7 µM. The method, boiled down: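 Caspase 3/7 activation is measured as a luminescence increase from aminoluciferin released by substrate cleavage in SK-N-SH cells after 16 hr compound treatment; values are AC50 from concentration-response curves.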

The target in test [4] is Cytochrome P450 3A4 (Homo sapiens) (UniProt P08684). The experiment in a line: qHTS Assay for Inhibitors and Substrates of Cytochrome P450 3A4 (AID 884). Also: % is scaled to controls: 0 for no effect and ±100 for the full control effect; nearly all actives have a fitted effect of over 50% in size. As to conditions: recombinant CYP3A4, Luciferin-PPXE luminescence; series mostly up to 57.1 µM. The procedure, abridged: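 20 nM human CYP3A4 with 25 uM Luciferin-PPXE (at KM) in 200 mM KPO4, preincubated 10 min with compound; NADPH regeneration started a 60 min RT reaction. Luciferin detected by luminescence, normalized to 57 uM ketoconazole as full inhibition.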

A short description of test [5]: MultiTox-Fluor Cytotoxicity Assay - LYMP1-002 - Dead Cells (AID 960).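 Also: 0% = DMSO and 100% = tetraoctylammonium bromide; nearly all actives have a fitted effect of over 60% in size.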 The following applies: LYMP1-002 lymphoblastoid cells, dead-cell protease fluorescence; series mostly up to 46.1 µM. The method, boiled down:
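Acute cytotoxicity in a human lymphoblastoid line is scored as rising dead-cell protease signal after 16 hr exposure at 37 C, measured fluorometrically (485/520).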

The nature of test [6]: qHTS assay for small molecule antagonists of peroxisome proliferator-activated receptor delta signaling (AID 588535; active = well fitted inhibition curve with a large enough effect in the signal ratio, with a control signal flat, not every such curve was filed as active; the % refers to the signal ratio;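 as to max response: cells co-treated with a PPAR-delta agonist as stimulator during compound exposure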). The following applies: HEK293T PPARd-UAS-bla, beta-lactamase FRET ratio, 18 h; 460 nm channel. The procedure, abridged:
(§1)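 Cell-based beta-lactamase assay in antagonist mode: 4000 HEK293T PPAR-delta-UAS-bla cells per well, 5 hr preincubation then 18 hr compound incubation at 37 C. IC50 obtained by Hill equation fitting.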

The target in test [7] is Peroxisome proliferator-activated receptor delta (Homo sapiens) (UniProt Q03181). Described as above. The following applies: HEK293T PPARd-UAS-bla, beta-lactamase FRET ratio, 18 h; series mostly up to 76.7 µM. The method, boiled down:
as §1

Test [8] deals with Peroxisome proliferator-activated receptor gamma (Homo sapiens) (UniProt P37231). In words: qHTS assay for small molecule agonists of peroxisome proliferator-activated receptor gamma signaling (AID 588536; active = well fitted curve in the direction sought with a large enough effect in the signal ratio, with a control signal flat, not every such curve was filed as active; the % refers to the signal ratio;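 also: 0% = DMSO basal wells and 100% = rosiglitazone at 2 µM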). The following applies: HEK293 PPARg-UAS-bla, beta-lactamase ratio, 16 h, percent of rosiglitazone response, DMSO as zero; series mostly up to 76.7 µM. The method, boiled down: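 GeneBLAzer PPAR-gamma-UAS-bla HEK293 cells in 1% charcoal/dextran-treated FBS medium were treated 16 h at 37 C with compounds. Beta-lactamase activity was read by CCF4 ratio (460/530 nm). Response was normalized to 2 uM rosiglitazone (100%) and DMSO, then Hill-fitted for EC50 and efficacy.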

The target of test [9] is Vitamin D3 receptor (Homo sapiens) (UniProt P11473). The experiment in a line: qHTS assay for small molecule antagonists of vitamin D receptor signaling (AID 588541; calls by dose curve;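 also: receptor activated by calcitriol during compound treatment; % is scaled to controls: 0 for no effect and ±100 for the full control effect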). The following applies: HEK293T VDR-UAS-bla, beta-lactamase ratio, antagonist mode; series mostly up to 76.7 µM. The procedure, abridged: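 Antagonist-mode beta-lactamase reporter assay: HEK293T VDR-UAS-bla cells were exposed to titrated compound alongside 1-alpha,25-dihydroxyvitamin D3 at 3 nM final for 16 h. Values were normalized to the 50 nM agonist control and DMSO basal, with IC50 and efficacy from Hill equation fits.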

Test [10] has the same target. In words: qHTS assay for small molecule agonists of vitamin D receptor signaling (AID 588543; calls by dose curve;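 also: 0% = DMSO basal and 100% = reference agonist control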). The following applies: HEK293T VDR-UAS-bla, beta-lactamase ratio, 16 h; series mostly up to 76.8 µM. The method, boiled down: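 Reporter cells (HEK293T, VDR-UAS-bla) were seeded in medium with 2% charcoal-stripped serum and incubated 5 h, then compounds in concentration series were added for 16 h at 37 °C. Stimulation was scaled between DMSO basal and 50 nM 1α,25-dihydroxyvitamin D3.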

For test [11], the target named is Thyroid hormone receptor beta (Homo sapiens) (UniProt P10828). The experiment in a line: qHTS assay for small molecule agonists of thyroid hormone receptor beta signaling (AID 588545; calls by dose curve;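 also: 0% = DMSO only and 100% = 10 nM T3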). As to conditions: TR-UAS-bla GripTite HEK 293, beta-lactamase ratio, agonist mode, 18 h; series mostly up to 76.7 µM. The method, boiled down: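 TR-UAS-bla-GripTite HEK 293 cells in medium with 2% charcoal/dextran FBS, 0.1 mM NEAA and 1 mM sodium pyruvate were treated with titrated compounds for 18 hrs at 37 C. Beta-lactamase reporter was read with CCF4 dye (ex 405, em 460/530 nm); EC50 from Hill fits.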

For test [12], the target named is Voltage-gated inwardly rectifying potassium channel KCNH2 (Homo sapiens) (UniProt Q12809). The experiment in a line: qHTS Assay for Small Molecule Inhibitors of the Human hERG Channel Activity (AID 588834).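 Also: top concentration of the series differs between compounds; % is scaled to controls: 0 for no effect and ±100 for the full control effect; lower thallium flux fluorescence means stronger hERG block; nearly all actives have a fitted effect of over 50% in size.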 The following applies: U2OS BacMam hERG, FluxOR thallium flux fluorescence; series mostly up to 92.2 µM. The procedure, abridged:
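hERG-BacMam U2OS, 2000 cells/well; 0.7X FluxOR loading 1 hr RT dark; cpd ~10 min 37 °C; stim buffer; FDSS fluorescence 2 min @ 1 s; AC50 Hill fit.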

Test [13] in a line: qHTS assay for small molecule agonists of the antioxidant response element (ARE) signaling pathway (AID 651741; active = well fitted activation curve with a large enough effect in the signal ratio; the % refers to the signal ratio; also: potency is read from the fitted curve at half-maximal effect; as to activation: % of control where 0% means no effect). As to conditions: HepG2 ARE-bla reporter, beta-lactamase FRET ratio, 16 h; series mostly up to 96 µM. The method, boiled down:
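Seeding 2,000 ARE-bla HepG2 cells per well preceded a 5 h incubation at 37 C/5% CO2 and a 16 h compound exposure at 37 C. Beta-lactamase reporter activity was then quantified by fluorescence after 2 h with LiveBLAzer B/G FRET substrate.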

Test [14] is described as follows: qHTS assay for small molecule activators of the p53 signaling pathway (AID 651743; active = well fitted activation curve with a large enough effect in the signal ratio, not every such curve was filed as active; the % refers to the signal ratio; also: % of control where 0% means no effect). The following applies: HCT-116 p53RE-bla, beta-lactamase FRET ratio, 16 h; activation: stronger effect = higher value. The procedure, abridged:
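Screen for p53 pathway agonists uses stably transfected p53RE-bla HCT-116 cells, 4,000 per well, treated 16 h at 37 C with compounds in DMSO.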

The nature of test [15]: qHTS assay for small molecule disruptors of the mitochondrial membrane potential - 1 hr assay (AID 651754; calls by dose curve; also: % is scaled to controls: 0 for no effect and ±100 for the full control effect; nearly all actives have a fitted effect of over 35% in size). As to conditions: series mostly up to 92.2 µM. The procedure, abridged: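 Steps: seed HepG2 cells and let attach overnight; pin-transfer compound or vehicle; incubate 1 hr at 37C; add Mito-MPS dye for 30 min; read two-channel fluorescence for monomer and aggregate forms.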

The target of test [16] is Tumor necrosis factor (Homo sapiens) (UniProt P01375). The experiment in a line: qHTS assay to identify small molecules that stimulate Tumor Necrosis Factor-alpha (TNF-alpha) secretion (AID 651757; active = well fitted curve in the direction sought with a large enough effect in the signal ratio; the % refers to the signal ratio; also: 0% is about no effect). The following applies: Human cells, HTRF 665/615 ratio; series mostly up to 92.2 µM. The method, boiled down:
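Secreted TNF-alpha from compound-treated THP-1 cells (17 hrs, 37 C) was quantified with a homogeneous time-resolved fluorescence antibody assay.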

The target in test [17] is Nuclear receptor ROR-gamma (Homo sapiens) (UniProt P51449). The experiment in a line: qHTS assay for small molecule antagonists of the retinoid-related orphan receptor gamma (ROR-gamma) signaling pathway (AID 651802).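 Also: CHO cells with doxycycline-induced ROR-gamma expression; luciferase reporter luminescence driven by ROR response element; % is scaled to controls: 0 for no effect and ±100 for the full control effect; nearly all actives have a fitted effect of over 60% in size.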 As to conditions: ROR-gamma antagonist cell reporter assay; series mostly up to 92.2 µM. The procedure, abridged:
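Antagonism is scored as a fall in luminescence from a RORE-luciferase reporter in CHO cells expressing ROR under a TET-inducible promoter, measured 16hr after doxycycline induction in the presence of compound.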

A short description of test [18]: qHTS assay for small molecule activators of the human pregnane X receptor (PXR) signaling pathway (AID 720659; call rule not given here; also: 0% is about no effect). The following applies: DPX-2 HepG2 CYP3A4-luciferase, 24 h; series mostly up to 92.3 µM.
Test [19] in a line: Cell Viability - LYMP2-013 (AID 970).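 Also: cells exposed to compound for 24 h at 37 °C; 0% = DMSO only and full inhibition = tetraoctylammonium bromide control; nearly all actives have a fitted effect of over 55% in size.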 The following applies: LYMP2-013 lymphoblastoid cells viability; series mostly up to 92.2 µM. The method, boiled down:
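Acute toxicity was measured in human lymphoblastoid cells (2500/well) exposed to compound titrations for 24 hr, with ATP luminescence (CellTiter-Glo) as read-out and AC50 fitted by Hill equation.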

Test [20] is described as follows: Cell Viability - LYMP1-003 - Assay at 24 hr (AID 963).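 Also: plate controls were DMSO only for no effect and tetraoctylammonium bromide positive control for full effect.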 The following applies: LYMP1-003 lymphoblastoid cell viability; series mostly up to 92.2 µM. The method, boiled down:
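Acute toxicity in LYMP1-003 lymphoblastoid cells: 24 hr compound treatment at 37 C, ATP measured with CellTiter-Glo after 30 min at room temperature. AC50 derived by fitting the Hill equation to qHTS titrations.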

Molecules are shown by their SMILES. Inconclusive results are not listed. Active and inactive are the calls of the source. Unless noted, calls follow the shape of the dose curve; as a rule, active = well fitted curve in the direction sought with a large enough effect; inconclusive = small, poorly fitted or top-dose-only effect, or another doubt; inactive = no such curve, though single readings can be large; an effect the other way counts as inactive or inconclusive. Some results are limits rather than exact numbers.

Voltage-gated inwardly rectifying potassium channel KCNH2 (Homo sapiens), sequence (Q12809 whole entry, looked up): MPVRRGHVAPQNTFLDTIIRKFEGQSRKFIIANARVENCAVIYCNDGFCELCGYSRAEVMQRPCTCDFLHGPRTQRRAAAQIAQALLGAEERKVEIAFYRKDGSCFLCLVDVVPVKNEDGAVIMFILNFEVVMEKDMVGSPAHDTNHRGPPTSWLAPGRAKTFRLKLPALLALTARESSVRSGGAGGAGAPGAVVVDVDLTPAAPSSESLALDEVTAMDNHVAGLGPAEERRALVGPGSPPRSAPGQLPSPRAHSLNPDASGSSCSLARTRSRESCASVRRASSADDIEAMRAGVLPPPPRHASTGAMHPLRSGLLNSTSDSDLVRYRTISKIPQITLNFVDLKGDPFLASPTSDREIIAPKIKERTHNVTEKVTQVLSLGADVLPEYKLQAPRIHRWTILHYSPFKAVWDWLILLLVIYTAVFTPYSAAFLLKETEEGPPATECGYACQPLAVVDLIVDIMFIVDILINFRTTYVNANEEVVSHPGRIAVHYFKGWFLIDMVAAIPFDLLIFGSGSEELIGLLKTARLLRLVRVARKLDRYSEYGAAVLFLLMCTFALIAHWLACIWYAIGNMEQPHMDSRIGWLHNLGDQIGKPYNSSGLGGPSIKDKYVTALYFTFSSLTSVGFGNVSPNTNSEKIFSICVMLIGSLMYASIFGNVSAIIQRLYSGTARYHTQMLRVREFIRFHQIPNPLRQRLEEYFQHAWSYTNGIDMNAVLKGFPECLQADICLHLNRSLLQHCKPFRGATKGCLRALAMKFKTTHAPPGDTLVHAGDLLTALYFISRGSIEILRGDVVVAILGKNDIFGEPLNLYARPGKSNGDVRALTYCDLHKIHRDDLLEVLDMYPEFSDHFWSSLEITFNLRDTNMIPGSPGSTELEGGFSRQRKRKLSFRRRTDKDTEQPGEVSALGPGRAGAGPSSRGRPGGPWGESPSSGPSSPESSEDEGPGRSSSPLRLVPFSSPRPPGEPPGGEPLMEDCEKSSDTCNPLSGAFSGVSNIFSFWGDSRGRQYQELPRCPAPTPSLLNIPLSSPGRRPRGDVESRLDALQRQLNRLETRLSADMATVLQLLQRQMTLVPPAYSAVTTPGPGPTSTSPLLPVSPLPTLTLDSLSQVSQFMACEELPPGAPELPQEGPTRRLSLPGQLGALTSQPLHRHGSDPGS
Tumor necrosis factor (Homo sapiens), sequence (P01375 whole entry, looked up): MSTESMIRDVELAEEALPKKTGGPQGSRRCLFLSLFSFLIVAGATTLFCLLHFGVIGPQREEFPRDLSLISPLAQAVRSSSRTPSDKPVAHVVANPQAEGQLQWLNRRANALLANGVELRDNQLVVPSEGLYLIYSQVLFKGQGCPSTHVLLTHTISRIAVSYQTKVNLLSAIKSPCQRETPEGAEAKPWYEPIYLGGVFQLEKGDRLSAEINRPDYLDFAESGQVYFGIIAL
Peroxisome proliferator-activated receptor delta (Homo sapiens), sequence (Q03181 whole entry, looked up): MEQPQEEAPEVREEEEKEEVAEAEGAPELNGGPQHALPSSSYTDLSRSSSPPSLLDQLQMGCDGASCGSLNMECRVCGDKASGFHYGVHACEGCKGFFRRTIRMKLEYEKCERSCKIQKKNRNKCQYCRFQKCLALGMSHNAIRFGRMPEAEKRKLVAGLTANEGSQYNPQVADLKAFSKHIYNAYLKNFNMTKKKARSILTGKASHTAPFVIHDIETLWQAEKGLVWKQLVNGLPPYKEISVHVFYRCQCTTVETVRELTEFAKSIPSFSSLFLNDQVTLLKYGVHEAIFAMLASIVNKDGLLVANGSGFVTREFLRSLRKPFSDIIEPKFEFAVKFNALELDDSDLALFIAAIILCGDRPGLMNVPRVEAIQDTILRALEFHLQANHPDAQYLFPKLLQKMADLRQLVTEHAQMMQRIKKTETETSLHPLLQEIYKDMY
Vitamin D3 receptor (Homo sapiens), sequence (P11473 whole entry, looked up): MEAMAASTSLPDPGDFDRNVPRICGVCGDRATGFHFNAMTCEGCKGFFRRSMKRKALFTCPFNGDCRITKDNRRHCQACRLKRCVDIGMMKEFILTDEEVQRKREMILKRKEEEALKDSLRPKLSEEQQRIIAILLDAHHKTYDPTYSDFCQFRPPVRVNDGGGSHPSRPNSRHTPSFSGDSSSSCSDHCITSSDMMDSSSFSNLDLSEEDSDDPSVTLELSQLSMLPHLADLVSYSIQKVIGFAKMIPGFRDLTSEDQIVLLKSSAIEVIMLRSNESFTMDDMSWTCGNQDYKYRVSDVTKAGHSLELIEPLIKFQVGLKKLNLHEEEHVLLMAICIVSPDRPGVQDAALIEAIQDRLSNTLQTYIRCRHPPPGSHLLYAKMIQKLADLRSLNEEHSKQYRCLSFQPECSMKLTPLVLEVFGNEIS
Nuclear receptor ROR-gamma (Homo sapiens), sequence (P51449 whole entry, looked up): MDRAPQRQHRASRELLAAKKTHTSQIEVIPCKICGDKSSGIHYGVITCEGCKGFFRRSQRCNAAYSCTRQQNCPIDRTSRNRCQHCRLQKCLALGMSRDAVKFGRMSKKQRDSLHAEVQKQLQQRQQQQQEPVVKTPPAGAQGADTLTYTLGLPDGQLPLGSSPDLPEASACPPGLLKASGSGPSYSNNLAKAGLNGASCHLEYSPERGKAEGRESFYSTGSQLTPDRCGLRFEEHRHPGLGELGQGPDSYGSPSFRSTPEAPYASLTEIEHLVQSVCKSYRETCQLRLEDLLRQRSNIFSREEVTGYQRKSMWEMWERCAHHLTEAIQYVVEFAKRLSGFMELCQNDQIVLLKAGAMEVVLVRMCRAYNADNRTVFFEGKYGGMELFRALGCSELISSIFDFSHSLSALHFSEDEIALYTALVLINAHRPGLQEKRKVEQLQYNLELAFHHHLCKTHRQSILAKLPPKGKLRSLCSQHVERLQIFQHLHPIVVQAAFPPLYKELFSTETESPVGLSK
Cytochrome P450 3A4 (Homo sapiens), sequence (P08684 whole entry, looked up): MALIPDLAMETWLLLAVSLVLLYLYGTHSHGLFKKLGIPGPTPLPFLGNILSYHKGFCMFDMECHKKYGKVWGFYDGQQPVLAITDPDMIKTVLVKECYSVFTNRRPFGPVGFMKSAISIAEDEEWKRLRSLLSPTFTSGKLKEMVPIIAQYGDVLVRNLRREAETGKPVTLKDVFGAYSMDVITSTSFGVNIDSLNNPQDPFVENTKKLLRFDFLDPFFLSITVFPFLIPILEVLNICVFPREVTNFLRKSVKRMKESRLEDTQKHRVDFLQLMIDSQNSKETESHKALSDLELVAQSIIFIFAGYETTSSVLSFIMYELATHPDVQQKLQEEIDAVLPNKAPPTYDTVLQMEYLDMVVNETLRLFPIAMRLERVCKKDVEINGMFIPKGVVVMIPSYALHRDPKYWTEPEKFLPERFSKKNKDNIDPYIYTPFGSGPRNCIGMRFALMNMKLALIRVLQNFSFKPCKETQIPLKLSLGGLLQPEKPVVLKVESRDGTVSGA
Thyroid hormone receptor beta (Homo sapiens), sequence (P10828 whole entry, looked up): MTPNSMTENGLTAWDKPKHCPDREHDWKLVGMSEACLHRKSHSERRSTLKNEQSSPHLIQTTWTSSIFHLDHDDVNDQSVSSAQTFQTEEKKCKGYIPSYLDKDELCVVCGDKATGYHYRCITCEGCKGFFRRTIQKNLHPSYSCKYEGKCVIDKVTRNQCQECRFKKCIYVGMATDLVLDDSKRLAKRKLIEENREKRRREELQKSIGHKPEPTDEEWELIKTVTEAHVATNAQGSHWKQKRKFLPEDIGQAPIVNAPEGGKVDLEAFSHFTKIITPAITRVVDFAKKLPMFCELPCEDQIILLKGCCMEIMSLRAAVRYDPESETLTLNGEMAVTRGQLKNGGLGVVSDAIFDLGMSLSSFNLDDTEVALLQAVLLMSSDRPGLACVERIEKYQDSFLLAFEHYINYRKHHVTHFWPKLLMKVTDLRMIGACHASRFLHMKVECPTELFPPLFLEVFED
Peroxisome proliferator-activated receptor gamma (Homo sapiens), sequence (P37231 whole entry, looked up): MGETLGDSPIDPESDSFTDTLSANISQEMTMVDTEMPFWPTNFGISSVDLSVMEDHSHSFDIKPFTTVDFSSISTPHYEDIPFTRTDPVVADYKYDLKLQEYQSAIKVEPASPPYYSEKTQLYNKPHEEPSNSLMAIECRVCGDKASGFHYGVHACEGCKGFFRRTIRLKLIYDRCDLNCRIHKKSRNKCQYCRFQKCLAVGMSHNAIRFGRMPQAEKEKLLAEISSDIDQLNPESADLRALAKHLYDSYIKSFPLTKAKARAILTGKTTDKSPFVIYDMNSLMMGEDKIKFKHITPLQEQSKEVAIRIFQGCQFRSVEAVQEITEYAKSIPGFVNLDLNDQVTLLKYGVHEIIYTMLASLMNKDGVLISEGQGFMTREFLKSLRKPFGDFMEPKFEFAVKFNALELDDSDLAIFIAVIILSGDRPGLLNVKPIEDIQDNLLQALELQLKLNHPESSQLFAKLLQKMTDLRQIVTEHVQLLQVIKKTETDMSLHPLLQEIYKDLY

`C=Cc1cccc(C)c1`: the Potency in test [1] is > 92 µM (inactive). Besides, in test [2], the activity change, negative = cytotoxicity was 4.07% (inactive). The call in test [3], in [7], in [8] and in [18] was inactive. Besides, the Potency entry in test [4], in [5], in test [9], in [10], in test [11] and in test [12] was “inactive” in each case. Moreover, the Potency entry in [13], in test [15], in test [16] and in [17] was “inactive” throughout. For the same molecule, the max response in [6] was -23.4%. Further, the activation in test [14] is -1.54% (inactive).
For the molecule `CCCCCCN`, the Potency in [1] was > 92 µM (inactive). Also, the activity change, negative = cytotoxicity in test [2] was -9.38% (inactive). Further, the molecule was called inactive in test [3] and in test [18]. Besides, the Potency result in test [4], in [19], in [9], in test [10], in test [11] and in test [12] was “inactive” in each case. The Potency result in test [15], in [16] and in test [17] was “inactive” in each case. In addition, the activation in [14] was -1.84% (inactive).
With `C1CCCNCC1`, the Potency in [1] was > 92 µM (inactive). In test [2], the activity change, negative = cytotoxicity is -12.5% (inactive). Besides, the Potency entry in [4], in test [20], in test [11], in test [12], in test [13] and in test [16] was “inactive” in each case. In addition, the Potency result in test [17] is “inactive”. Moreover, the max response in [6] was -36.7%. For the same molecule, the outcome in test [7], in test [8] and in test [18] was inactive.
For the molecule `CC(C)COC(=O)COc1cc(Cl)c(Cl)cc1Cl`, the Potency in [1] was > 92 µM (inactive); in test [13], 42.2 µM (active). Besides, in test [2], the activity change, negative = cytotoxicity is -0.53% (inactive). Also, the Potency entry in [4], in test [5], in test [20], in test [19], in test [11] and in test [17] was “inactive” throughout. Also, in [6], the max response came to 16.7%. Moreover, the outcome in test [7], in test [8] and in test [18] was inactive. In addition, in test [14], the activation is -1.51% (inactive).
Take `c1ccc(SCCSc2ccccc2)cc1`: the Potency in test [1] is > 92 µM (inactive). For the same molecule, in [2], the activity change, negative = cytotoxicity was -5.55% (inactive). Besides, the molecule was classed as inactive in [3], in [7] and in [8]. The Potency entry in test [4], in test [5], in test [9], in test [10], in test [11] and in test [16] was “inactive” each time. In test [17], the Potency result is “inactive”. For the same molecule, the max response in test [6] stood at 21.4%. In test [14], the activation is -1.09% (inactive).
On to `Cc1ccc2ccc3cccc4ccc1c2c34`, for which the figures for the Potency in [1] and in test [13] were > 92 µM (inactive) and 59.6 µM (active), respectively. The activity change, negative = cytotoxicity in test [2] was -8.7% (inactive). The molecule was classed as inactive in [3], in test [7], in test [8] and in test [18]. Also, the Potency result in test [20], in test [11] and in [16] was “inactive” each time. The max response in test [6] was 18.4%.
On to `CC(C)S`, for which, in test [1], the Potency was > 92 µM (inactive). The activity change, negative = cytotoxicity in [2] is -8.42% (inactive). The molecule was called inactive in [3], in [7], in [8] and in [18]. Besides, the Potency result in [4], in test [5], in test [20], in [19], in [9] and in test [10] was “inactive” each time. In addition, the Potency entry in [11], in test [12], in test [15] and in [16] was “inactive” each time. Also, in [6], the max response was -7.04%. Moreover, the activation in test [14] is -1.26% (inactive).
With `CC(C)OCC1CO1` (centres undefined), in [1], the Potency was > 92 µM (inactive). Further, in [2], the activity change, negative = cytotoxicity is -16.9% (inactive). The Potency entry in test [4], in test [20], in [19], in [9], in test [10] and in test [11] was “inactive” in each case. Also, the Potency result in [12], in test [13], in test [15] and in test [16] was “inactive” throughout. Also, the max response in test [6] turned out to be 3.66%. Moreover, the outcome in [7], in test [8] and in test [18] was inactive. For the same molecule, in test [14], the activation is 0.641% (inactive).

The values are drawn from PubChem BioAssay (NCATS).
